# Data reported in the supplement of paper PMC3334620.
# Over roughly 33,000 sequences, “E-score (-0.5 to 0.5)” has its median near -0.032; the highest 2% begin near 0.36. What follows is part of a selection rich in the highest values, with near analogues and random picks from the rest.
# Target: T1, Sko1 (UniProt Q02100)
# T1 sequence: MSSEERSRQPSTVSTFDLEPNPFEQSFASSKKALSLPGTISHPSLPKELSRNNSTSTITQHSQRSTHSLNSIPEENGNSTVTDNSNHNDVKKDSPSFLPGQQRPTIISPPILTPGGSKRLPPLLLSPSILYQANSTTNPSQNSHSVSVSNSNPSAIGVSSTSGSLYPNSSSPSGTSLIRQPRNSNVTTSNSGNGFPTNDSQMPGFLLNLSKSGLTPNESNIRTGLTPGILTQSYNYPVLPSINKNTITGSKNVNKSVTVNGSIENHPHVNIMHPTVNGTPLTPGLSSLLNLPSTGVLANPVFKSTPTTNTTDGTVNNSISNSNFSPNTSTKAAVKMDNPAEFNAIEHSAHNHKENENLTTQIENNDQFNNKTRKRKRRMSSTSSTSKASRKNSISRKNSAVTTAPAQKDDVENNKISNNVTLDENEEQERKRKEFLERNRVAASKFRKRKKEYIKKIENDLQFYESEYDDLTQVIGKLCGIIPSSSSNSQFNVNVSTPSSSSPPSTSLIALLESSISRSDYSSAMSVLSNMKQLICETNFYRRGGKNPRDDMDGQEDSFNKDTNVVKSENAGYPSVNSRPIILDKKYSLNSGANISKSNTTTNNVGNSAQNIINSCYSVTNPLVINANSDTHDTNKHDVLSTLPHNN
# Assay: PBM E-score (8-mer binding enrichment) (E-score (-0.5 to 0.5)); higher = stronger / more preferred TF binding
# Conditions: protein concentration: 200 nM; construct: GST-full length
# Protocol: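 Universal 'all 10-mer' protein binding microarrays (Agilent AMADID 015681) probed with GST-tagged S. cerevisiae TFs (full-length or DBD) made by in vitro transcription/translation (PURExpress), about 100-200 nM. Bound TF was detected with fluorescent anti-GST. Each ungapped 8-mer (which stands for itself and its reverse complement) is scored by the PBM enrichment score (E-score), a modified Wilcoxon-Mann-Whitney statistic from -0.5 to +0.5, computed with the Universal PBM Analysis Suite. Scale: above 0.35 generally sequence-specific binding.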
row,Sequence,PBM E-score
1,ATTGTGCA,0.076
2,GTTGCGGA,0.0145
3,AAACATCA,0.189
4,CGTCAGTA,0.327
5,AAAACGTT,0.207
6,AGGAGCCC,-0.142
7,ATAGGTCG,-0.195
8,AGCCTTTA,0.0785
9,CGTCAGAA,0.37
10,CTCACGTC,0.278
11,ACTAGTGC,-0.13
12,ATACGAAC,0.256
13,TCTCGTAA,0.276
14,CTTCGGTC,-0.0632
15,CCCGTACA,-0.273
16,CACCACCG,-0.248
17,CCCTATGA,0.0198
18,CAAAGAAG,-0.00535
19,GCTTAGCC,-0.313
20,AATGTCGT,0.371
21,CATACGGA,-0.00572
22,GTTGACGA,0.212
23,CTAACCAG,-0.0782
24,TAAGCAGA,-0.00339
25,ATAATTAC,0.376

row,Sequence,PBM E-score
1,CGTCATAG,0.483
2,ACTTAGAG,-0.0119
3,AATGGCGG,-0.3
4,CTTGTGCA,-0.154
5,CATTTTCC,0.122
6,CTTAGTTC,0.0167
7,CAACGTCA,0.47
8,AACACGCC,-0.0487
9,GCCGTCAC,0.166
10,CTTCCTAC,-0.225
11,CGTAACGA,0.366
12,CTTACGGA,0.0115
13,CGCAGTAC,0.118
14,CAGCTCAG,-0.0505
15,CCACGTGC,0.341
16,CTCATTGA,-0.0333
17,CCTATACC,-0.227
18,CAAAAAAA,0.187
19,TGTCGTAA,0.412
20,AACGGAGT,-0.09
21,CACGTGAC,0.387
22,AGCATAGA,-0.0737
23,AAGGGAAG,0.0269
24,GAGACGTA,0.394
25,AGGCAGTA,-0.129

row,Sequence,PBM E-score
1,AGGCCCCG,-0.372
2,TACGTTAA,0.413
3,GGCTCACA,-0.118
4,GCACGTAA,0.459
5,CATTGACG,0.412
6,CTGGTTAC,-0.00958
7,GCTTGCTA,-0.191
8,ACGTAGAC,0.415
9,AAACGGGC,-0.131
10,ACGTGATG,0.442
11,ACGCCATA,0.393
12,ACCCTGAA,-0.0751
13,AGTATACA,0.0979
14,CATAATAG,0.116
15,AACGCAAT,0.38
16,ATTCGTCA,0.464
17,CCGACTCA,-0.246
18,GGTCATCA,0.207
19,TAACGTCA,0.48
20,GATCGTCA,0.321
21,CTGCTGAC,0.0145
22,ATGTCAAT,0.226
23,ATCGTCAG,0.263
24,ACTTTACA,0.158
25,ACATCAGA,0.122

row,Sequence,PBM E-score
1,AGTTGGTG,-0.0352
2,CGTAATCA,0.452
3,GCGTTATA,0.194
4,CTGCAATC,-0.0429
5,AGCTAGTG,-0.00092
6,AGACAGCC,-0.219
7,AGAGCAGG,-0.126
8,CTGTACCC,-0.24
9,CATAATAC,0.3
10,CCATGACG,0.475
11,ATGCCCTG,-0.17
12,AGACGTGG,0.203
13,ACACGTGA,0.415
14,CCTGGCTC,-0.137
15,CACGTATG,0.426
16,GATTACCC,-0.0418
17,AGGTCCAT,0.0213
18,CTACGTTC,0.272
19,CTACGTAC,0.449
20,ACGTATCT,0.419
21,GCGTAGGA,0.0517
22,CATGACGA,0.463
23,AGAGCTGG,-0.228
24,ACGCACGC,0.316
25,ACGTATTG,0.464

row,Sequence,PBM E-score
1,CGTACGGC,0.251
2,TCGTGACA,0.129
3,CCTACCGA,-0.168
4,CGCAGCTC,-0.0758
5,CTTGAAGA,-0.132
6,ACAGTCTG,-0.171
7,CGTGCGTC,0.388
8,CGTCAAAC,0.253
9,CGATTGTC,0.0842
10,CATTACGA,0.398
11,CGTCGTCC,-0.0443
12,GACTTTTA,0.0964
13,AGGTTTTG,-0.0965
14,GCGTACGA,0.238
15,ATGCGCCA,-0.00554
16,GTCTCCTA,0.0919
17,ATGAGTCC,0.0501
18,GACGTTTA,0.386
19,AGAAGCAT,-0.0822
20,CGTCCGAC,-0.0238
21,AAATACGT,0.463
22,GCGTATCC,0.142
23,AAACAGCT,-0.0726
24,CGTCTAAG,0.0318
25,AACGTAGG,0.336

row,Sequence,PBM E-score
1,GCATCAGA,0.113
2,CCTGAGGC,-0.278
3,AAGTAACT,0.153
4,TACGCACA,0.401
5,CTGACCTC,-0.296
6,CACGTTAG,0.2
7,ATGTAATG,0.321
8,ACGTTCTG,0.256
9,AAAGAACG,0.143
10,CCGTAGAG,-0.258
11,ACGTCCAA,0.288
12,CCATTACC,-0.148
13,ATACGTAT,0.487
14,ACGTTAAG,0.325
15,CACTGACC,-0.26
16,TAGTATAA,0.24
17,CTCGTCAA,0.0618
18,ACGTCACA,0.481
19,CACGTTCA,0.171
20,CTGTGCGC,-0.113
21,CCGGCCGG,-0.373
22,GAGCAGGA,-0.112
23,CCGTAAGA,-0.0187
24,GCCGCTCC,-0.396
25,GATTACAC,0.0868

row,Sequence,PBM E-score
1,GATGACGC,0.473
2,GGGGTAGA,-0.0788
3,ATGACCCG,-0.254
4,TAGCGTCA,0.398
5,ACACACGG,-0.0648
6,CTCATAGA,0.00332
7,CGTTCGAG,0.189
8,AACCACGA,-0.0344
9,ACGTAAGG,0.464
10,AAGGTTGT,0.00278
11,CCTACGCA,0.361
12,AGCCCTAT,-0.331
13,CACTGTCG,-0.11
14,CCGCAACG,0.0186
15,CACAGTGC,-0.182
16,CGTGCAAG,0.0462
17,AGTCCTTC,-0.375
18,CGTACGTA,0.474
19,ATACCGTG,-0.0765
20,CCTACGAC,0.0224
21,GCAACCGC,-0.139
22,AGCTGATC,-0.0352
23,AATGACGG,0.388
24,TAAGGGAA,0.108
25,GTCATGAA,0.221

row,Sequence,PBM E-score
1,ATGCAGGC,-0.024
2,AACTCGAG,-0.00786
3,CCTATGAC,0.308
4,AAGCACGA,0.0735
5,CGATTGGA,-0.0798
6,AAAGTCTT,0.0148
7,ACGTGATC,0.432
8,CTAGAATC,-0.0473
9,AGATGACC,-0.0804
10,ATTTCGTC,0.343
11,TAGTCCAA,-0.132
12,ACTTTTGC,0.185
13,ATGTCCAC,0.116
14,GGCTTCCA,-0.218
15,CGTCACAC,0.437
16,CCGTAGCG,-0.239
17,GAAACACC,0.02
18,CATGACGG,0.326
19,CTTACGTC,0.459
20,AAAACCGG,-0.128
21,GGACGCAA,0.164
22,CGAAACTC,-0.0389
23,CCGTAGCC,-0.259
24,ACTTGAAA,0.0359
25,CTGCGTAA,0.397

row,Sequence,PBM E-score
1,CCGTATAA,0.0514
2,GGTAAGAC,-0.0543
3,GGTACGCA,0.268
4,TTTGCAAA,0.0584
5,AACAGGGT,-0.192
6,CTCAGGAG,-0.159
7,AAGATGTA,0.206
8,ACGTCGCG,0.356
9,TACGTCTA,0.421
10,AAACCTTG,0.0199
11,CATACGTC,0.466
12,GACGTCAC,0.487
13,CCTACGTA,0.477
14,ATCCGTCG,-0.197
15,ATGGCGTC,0.392
16,GCGTAATA,0.421
17,ATTTCTTG,0.164
18,CACGCTTA,0.116
19,ATCTTGGC,-0.119
